PubChem BioAssay (NCATS)
Results filed as inconclusive are left out. The source made the active and inactive calls. Calls follow the shape of the dose curve; as a rule, active = well fitted inhibition curve with a large enough effect; inconclusive = small, poorly fitted or top-dose-only effect, or effect the other way, or another doubt; inactive = flat fitted curve, though single readings scatter.

test: qHTS Assay for Identification of Small Molecule Antagonists for Thrombopoietin (TPO) Signaling Pathway (AID 918); settings: TPO-dependent cell signaling reporter, antagonist mode; also: nearly all actives have a fitted effect of over 60% in size
Method: NIH Molecular Libraries Screening Centers Network [MLSCN]
NIH Chemical Genomics Center [NCGC]
The thrombopoietin (TPO) signaling pathway was assayed in murine Ba/F3 cells stably transfected with the human TPO receptor and a luciferase reporter gene controlled by the Glycoprotein IIb promoter (provided by Axxam). BaF3 cells are an IL-3-dependent pro B cell line that upon TPO stimulation, undergo cell division and induce the megakaryocyte marker, Glycoprotein IIb. The assay was screened at the EC50 of TPO (26 pM) to identify inhibitors of the pathway.
NCGC Assay Protocol Summary:
Cells were maintained at 37 C and 5% CO2in RPMI with 10% fetal bovine serum, 0.5 ng/mL murine IL-3, 100U/ml penicillin and 100 ug/ml streptomycin. Prior to plating, cells were incubated overnight in medium without IL-3. Cells were plated at 250 cells/5uL/well into white solid 1536-well plates, 23 nL of compounds were delivered by a pin tool, and 1 uL of TPO (26 pM final concentration in IL-3 deficient medium) was added. Following 24 hrs of incubation at 37 C and 5% CO2, 4 uL of Steadylite detector mix (PerkinElmer) was added, the plates incubated at room temperature for 10 min and luminescence was measured for 10 s and 2X binning by a ViewLux detector (Perkin Elmer).
Potency is read from the fitted curve at half-maximal effect.

Row | Structure (SMILES) | Potency
1 | CN[C@@H](C)[C@@H](O)c1ccccc1 | 3.16 µM (active)
2 | CC[C@@H]1CN2CCc3cc(OC)c(OC)cc3[C@H]2C[C@@H]1C[C@@H]1NCCc2cc(OC)c(OC)cc21 | 0.0631 µM (active)
3 | N[C@@H](Cc1cc(O)c(O)cc1O)C(=O)O | 12.6 µM (active)
4 | C[C@]1(C(=O)O)[C@@H]2CC[C@@H](O2)[C@@]1(C)C(=O)O | 5.01 µM (active)
5 | C=CCN1CCc2cccc3c2[C@@H]1Cc1ccc(O)c(O)c1-3 | 10 µM (active)
6 | C/C=C(\C)C(=O)O[C@@H]1C(C)=C2[C@H]([C@@H]1OC(=O)CCCCCCC)[C@@](C)(OC(C)=O)C[C@@H](OC(=O)CCC)[C@@]1(O)[C@H]2OC(=O)[C@]1(C)O | 0.0501 µM (active)
7 | C[C@]12Cc3cn4c(nc3C=C1CC[C@H]1[C@@H]2CC[C@@]2(C)[C@H]1CC[C@@]2(O)C#N)nc1ccccc14 | 10 µM (active)
8 | COc1ccc2c(c1)CCC1C2CC[C@]2(C)[C@H](NCCCCCCN3C(=O)C=CC3=O)CC[C@@H]12 (stereo partly drawn) | 2 µM (active)
9 | N[C@@H]1CCc2cc(O)c(O)cc2C1 | 10 µM (active)
10 | Ic1ccccc1CN[C@@H]1C2CCN(CC2)[C@H]1C(c1ccccc1)c1ccccc1 | 12.6 µM (active)
11 | Oc1cc2c(cc1O)[C@H]1c3ccccc3CN[C@@H]1CC2 | 10 µM (active)
12 | CCCN1CCc2cccc3c2[C@@H]1Cc1ccc(O)c(O)c1-3 | 12.6 µM (active)
13 | NC(N)=Nc1ccc2[nH]c3c(c2c1)C[C@]1(O)[C@@H]2Cc4ccc(O)c5c4[C@]1(CCN2CC1CC1)[C@H]3O5 | 12.6 µM (active)
